Source: ChEMBL document CHEMBL3988442, “University of Dundee, Small-Polar-MMV Screening Library” (2021)
Out of some 48,000 compounds screened, about 13,000 (27%) showed an effect of 50% or more. The list shows a part of the results.

System: Wolbachia pipientis
Experiment: Anti-Wolbachia Cell-Based Screen
Type: functional
Design: scale not given: in the data most compounds retested in dose-response had high values
Settings: 5 µM

| SMILES | Percent Effect [%] |
| --- | --- |
| COc1cccc(NC(=O)CC2Cn3ncnc3NC2=O)c1 (stereo unspecified) | 110.1 |
| O=C(CSc1ccc2c(c1)OCCO2)NS(=O)(=O)c1ccccc1Br | -0.599 |
| O=C(O)CCc1cc2n(n1)CCN(Cc1cnc(N3CCCC3)nc1)C2 | -15.82 |
| Cc1nccn1CC1CCCN1S(=O)(=O)Cc1ccccc1F (stereo unspecified) | -7.214 |
| CCOC1COC2(CCN(CC3CC3)CC2)C1.O=C(O)C(F)(F)F (stereo unspecified) | 97.53 |
| O=C(O)C(F)(F)F.O=C1[C@@H]2CN(C3CCOCC3)C[C@H]2CCN1CC1CC1 | -15.82 |
| Cc1nn(C)cc1CN1CCc2nc(-c3cccnc3)nc(O)c2C1 | 87.93 |
| Cc1cc(C)n(C(=O)c2cn(C)nc2S(=O)(=O)N2CCSCC2)n1 | -0.316 |
| COCCN(C)C[C@@H]1CN(C(=O)c2ccc(SC)cc2)C[C@@H]1CO | 113.3 |
| CCOC(=O)N1CC(C)=C(C)CN1C(=O)Nc1ccc(Cl)c(Cl)c1 | 122.4 |
| CCNC(=O)N(Cc1ccoc1)C1CCCCC1 | -0.3193 |
| Cc1nc2c(c(NC(C)C)n1)CCN(C1CCOCC1)CC2.O=C(O)C(F)(F)F | -10.52 |
| COC[C@@]12CCC[C@@H]1CN(C(=O)Cc1ccccn1)C2.O=C(O)C(F)(F)F | 87.04 |
| Cc1cc(C)n(CC(=O)NC2CCCCNC2=O)n1 (stereo unspecified) | -5.953 |
| O=C(O)C(F)(F)F.c1coc(COCc2ncn3c2CN(Cc2cccs2)CCC3)c1 | 7.487 |
| O=c1[nH]c(N2CC(O)C2)nc2c1cnn2-c1ccccc1 | 21.25 |
| CCS(=O)(=O)N1CCCn2nnc(Cn3cccc3)c2C1 | 97.66 |
| CN(C)C(=O)[C@@H]1CCO[C@@H]2CCN(Cc3ccc4c(c3)OCO4)C[C@@H]21.O=C(O)C(F)(F)F | -16.18 |
| CN(CCSc1ccccc1)C(=O)C(c1cccnc1)N1CCOCC1 (stereo unspecified) | 0.338 |

| SMILES | Percent Effect [%] |
| --- | --- |
| CN1CCN(Cc2cccnc2)C2(CCN(c3ncc(F)cn3)C2)C1=O.O=C(O)C(F)(F)F.O=C(O)C(F)(F)F (stereo unspecified) | -9.065 |
| CC(C)CO[C@@H]1CC[C@H]2[C@H]1OCCN2S(=O)(=O)C1CC1 | 103.9 |
| CCc1c(O)nc(SCC(=O)N(CC)CC)n(C(C)CC)c1=O (stereo unspecified) | -0.2531 |
| O=C([C@H]1COC[C@H]2CN(C3CCCC3)C[C@H]21)N1CCOCC1 | -18.92 |
| Cc1ccsc1[C@@H]1CCN(C(=O)CCc2n[nH]c(C)c2C)C[C@H]1O | 6.25 |
| Cc1ccc(C(C)NCc2cn(CCC(N)=O)c3ccccc23)cc1C (stereo unspecified) | -0.5436 |
| O=C(NCC1(N2CCOCC2)CCSC1)Nc1ccccn1 (stereo unspecified) | 27.17 |
| O=C(c1ccc(=O)[nH]c1)N1C[C@@H]2CC[C@H](C1)N(Cc1ccccc1)C2 | 87.59 |
| C[C@@H]1CN(C(=O)c2cnc(C3CC3)nc2)CC[C@@]1(O)C1CCOCC1 | -14.06 |
| COc1ccc(S(=O)(=O)NCCC(O)c2ccoc2)c(C)c1 (stereo unspecified) | 14.16 |
| CCc1n[nH]c(C2CN(CCCOc3cccc(C)c3)CCO2)n1 (stereo unspecified) | 13.14 |
| O=C(CCNS(=O)(=O)c1cccnc1)N1CCOC(c2ccccc2)C1 (stereo unspecified) | -17.46 |
| O=C(c1ccc(Cl)cc1)N1CCn2c(nn(-c3ccc(Cl)cc3)c2=O)C1 | 107.9 |
| CCN(CC)C(=O)CN(C)C(=O)c1cc(-c2cccc(Cl)c2)no1 | -12 |
| Cc1ccc(C(=O)NCc2ccccc2S(=O)(=O)N(C)CCO)cc1F | -6.958 |
| COC(=O)Cc1cccc(NC(=O)Cc2ccon2)c1 | 4.933 |
| COc1ccc(Cc2ncc3c(n2)CN(C(=O)C(C)(C)C)C3)cc1 | -16.53 |
| CS(=O)(=O)N[C@@H]1CCO[C@]2(CCN(CC3CCOCC3)C2)C1.O=C(O)C(F)(F)F | -3.641 |
| CCC(=O)N1CCc2nc(N3CCOCC3)nc(N(C)C)c2CC1 | -3.249 |

| SMILES | Percent Effect [%] |
| --- | --- |
| Cc1c[nH]c(CN(C)c2nc(C3CCCC3)nc3c2cnn3C)n1 | -9.015 |
| Cc1cn2nc(N3CCCC3Cn3cncn3)sc2n1 (stereo unspecified) | 1.731 |
| Cc1cc(N)nc(SC2CCCN(Cc3ccccc3)C2=O)n1 (stereo unspecified) | -26.38 |
| NC(=O)COc1cccc(C(=O)N2CCCC(n3cccn3)C2)c1 (stereo unspecified) | -6.954 |
| COc1cc(OC)cc(-c2cc(CN)nc3ccnn23)c1.Cl | 104.2 |
| Cc1cc(N2CCCC(c3n[nH]c4ncccc34)C2)ncn1 (stereo unspecified) | 73.09 |
| O=C(CC1CCCC1)NCCn1nc2ccccn2c1=O | 2.754 |
| CCNC(=O)N(C)C(c1ccccc1)c1ccccn1 (stereo unspecified) | 96.55 |
| Cc1cc(NC(=O)CN2CCn3c(nnc3C3CC3)C2)no1 | -12.55 |
| CCOC(=O)[C@H]1[C@@H](O)C(=O)N(C)C12CCN(C(=O)CC1CCCC1)CC2 | 108.5 |
| Cc1noc(C)c1C1CCCN1CCC(=O)N1CCc2ccccc2C1 (stereo unspecified) | -8.027 |
| CCCc1nc(CNC(=O)Cc2cc(C)no2)cs1 | -3.893 |
| Cc1nnc(CN(C)CCOc2cccc(Cl)c2)o1 | 6.512 |
| Cn1nc(Cn2ccnc2)c2c1CN(Cc1ccoc1)C2.O=C(O)C(F)(F)F.O=C(O)C(F)(F)F | -6.284 |
| Cc1ccc(CN2C[C@@H]3CCCO[C@@H]3[C@H](NS(C)(=O)=O)C2)o1.O=C(O)C(F)(F)F | -4.883 |
| CC(=O)N1CCCC1c1cccc(C)c1C (stereo unspecified) | 2.963 |
| CC1CCN(Cc2cnc(S(=O)(=O)CC3CC3)n2CC2CCCO2)CC1 (stereo unspecified) | 3.735 |
| CC(Cn1cccn1)NCCS(=O)(=O)c1ccc(Cl)cc1 (stereo unspecified) | 2.973 |
